Screens as filed in PubChem.
Only some compounds are listed: those with a hit (about 11% of all), similar ones and a draw of the others.
L3MBTL1 block – inhibitors of human L3MBTL1 | Q9Y468 | AlphaScreen L3MBTL1–H3K9me1 peptide binding | Potency, µM (titrated, usually from 57.1 µM), for inactives: top-dose activity, negative = inhibition, most hits filed as inhibitors | hit rate 0.66% among 230,000 | AID 485360; note: % is set by controls: 0 for no effect and ±100 for the full control effect; nearly all actives have a fitted effect of over 60% in size
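Read-out is AlphaScreen signal from streptavidin donor and nickel chelate acceptor beads (10 ug/mL final each) bridging L3MBTL1 (50 nM) and biotinylated K9-monomethylated H3(1-15) peptide (75 nM), after 30 min compound exposure at room temperature.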
HP1b binding inh – inhibitors of HP1-beta chromodomain binding to methylated histone tails. Potency, µM (doses to about 114 µM), inactives show at the highest dose activity change, negative = inhibition, usual class: inhibitors. hit rate 0.56% among 390,000. P83916. AID 540317. AlphaScreen HP1-beta / biotin-H3K9me3 peptide binding; note: nearly all actives have a fitted effect of over 70% in size
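HP1-beta protein (50 nM final) preincubated 30 min at room temperature with biotinylated H3(1-18)K9me3 peptide (50 nM) in PBS pH 7.4, 0.01% Tween-20, then compound added for 30 min. AlphaScreen streptavidin donor/nickel chelate acceptor beads (10 ug/mL final), 30 min dark, luminescence read.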
JMJD2A Tudor – inhibitors of human JMJD2A Tudor domain | O75164 | AlphaScreen JMJD2A-Tudor / H3K4me3 peptide binding | Potency, µM (highest dose often 114 µM), for inactives: at the top dose activity change, negative = inhibition, actives largely listed as inhibitors | hit rate 4.4% among 390,000 | AID 504339; note: % is set by controls: 0 for no effect and ±100 for the full control effect; nearly all actives have a fitted effect of over 50% in size
G9a inh – blocks human histone lysine methyltransferase G9a. Q96KQ7. G9a H3K9 monomethylation, AlphaScreen, 2 h. Potency, µM (highest dose often 102 µM), for inactives: top-dose activity, negative = inhibition, actives largely listed as inhibitors. hit rate 8.8% among 350,000. AID 504332; note: % is set by controls: 0 for no effect and ±100 for the full control effect; nearly all actives have a fitted effect of over 75% in size
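Methyltransferase reactions run at room temperature for 2 h (20 nM enzyme, 500 nM biotin-H3K9 peptide, 20 uM SAM) after a 15 min compound preincubation; product detected by AlphaScreen beads and anti-H3K9me1 antibody.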
BAZ2B inh – BAZ2B (human) inhibition. Potency, µM (series often up to 114 µM), for inactives: at the top dose activity change, negative = inhibition, hits mostly inhibitors. AlphaScreen BAZ2B-H3K14Ac peptide displacement. hit rate 4.4% among 360,000. Q9UIF8; note: % is set by controls: 0 for no effect and ±100 for the full control effect; nearly all actives have a fitted effect of over 60% in size
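AlphaScreen displacement: compounds (up to 110uM) incubated 30 min at room temperature with a preformed 50 nM BAZ2B/50 nM biotinylated H3K14Ac peptide complex in PBS pH 7.4 with Tween-20. Donor and acceptor beads at 10 ug/mL final added, 20 min light-protected before reading.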
* hit, by the source's call; ? = inconclusive; . = not tested or not shown; [ ] = another dose, or the depositor's remark. Calls come from the whole dose curve; as a rule, active = well fitted inhibition curve with a large enough effect; inconclusive = small, poorly fitted or top-dose-only effect; inactive = no such curve, though single readings can be large or run the other way. Potency is the fitted concentration of half-maximal effect.

SMILES	L3MBTL1 block	HP1b binding inh	JMJD2A Tudor	G9a inh	BAZ2B inh
CN(C)c1ccc(NC(=O)c2ccc(COc3cccc(Cl)c3)o2)cc1	.	?	13µM*	?	10µM*
O=C(Nc1ccon1)c1ccc(N2CCCCC2)c([N+](=O)[O-])c1	-45%	-32%	?	-45%	?
C#Cc1ccc([C@@H]2C=C(C(=O)OCC=C)O[C@H](OCCCCO)C2)cc1	0%	30%	-34%	?	50µM*
CCCCn1c(N)c(N(Cc2ccccc2OC)C(=O)CN2C(=O)NC(C)(c3ccccc3)C2=O)c(=O)[nH]c1=O (stereo not given)	14%	7%	-17%	5.6µM*	0%
COc1ccccc1C1NC(c2ccc3c(c2)OCO3)=CC(c2cc(Br)ccc2O)N1 (stereo not given)	.	12%[57 µM]	-12%[57.1 µM]	.	.
CCOC(=O)NN=C1CN(S(=O)(=O)c2ccc(C)cc2)C1	.	14%	-12%	6%	0%
Cc1cccc(N2CCN(C(=O)c3cn(CC(C)C)c(=O)c4c3c3ccccc3n4C)CC2)c1C	.	11%	-10%	7%[59 µM]	3%
COC(=O)c1ccccc1S(=O)(=O)N1CCC(C(=O)N2CCC2)CC1	-6%	41%	-8%	5%[2.33 µM]	-5%
O=C(O)c1ccc(-c2nc(-c3ccc(Cl)cc3Cl)cs2)cc1	6%	15%	-17%	?	?
Cc1cc(-c2n[nH]c(=S)n2Cc2ccco2)nn1C	-2%	11%	6.3µM*	8.9µM*	-33%
Cc1nn(-c2ccccc2)cc1/C=N/NC(N)=S	-3%	47%	13%[57.1 µM]	2%[59 µM]	-17%
O=C(Nc1cccnc1)c1cc(-c2ccc(Cl)c(Cl)c2)on1	.	16%	-9%	7%	0%
CN(C)c1ccc(-c2nc3ccccn3c2Nc2ccc3c(c2)OCCO3)cc1	.	?	13µM*	2.2µM*	-32%
COc1cc(C2C(C#N)=C(N)Oc3cc(C)oc(=O)c32)cc(OC)c1OC (stereo not given)	6%	27%	3%	-7%	-1%
Cc1nc(SCC(=O)N(CC(C)C)C2CCS(=O)(=O)C2)c(C#N)c(C)c1C (stereo not given)	-3%	40%	-6%	50µM*	10%
COc1ccc(-c2csc(NC(=O)C3CCCO3)n2)cc1 (stereo not given)	-3%	13%	?	13µM*	?
COC(=O)/C(=N/Nc1ccccc1C)N1CCCc2ccccc21	0%	12%	-16%	35µM*	-12%
Cc1cc(C)c2[nH]c(C(=O)Nc3ccc(F)cc3Br)cc2c1	.	3%	-19%	50µM*	-9%
CCOc1ccccc1CNC(=O)c1oc2c(c1C)-c1[nH]ncc1CC2	.	67%	-21%	?	-29%
c1ccc2c3c([nH]c2c1)C(C1CCCCC1)N(Cc1ncc[nH]1)CC3 (stereo not given)	-10%	-7%	?	45µM*	?
COC(=O)c1c(NC(=O)c2ccco2)sc2c1CCN(C(C)C)C2	.	41%	-12%	32µM*	-25%
CCCc1cc(=O)oc2cc(OCC(=O)Nc3ccc(S(N)(=O)=O)cc3)ccc12	.	-1%[57 µM]	-33%	.	45µM*
COc1ccc(NC(=O)CCn2nc(-c3ccccc3OC)c3c(C)cc(C)nc32)cc1	.	9%	-25%	2%[59 µM]	-10%
Cc1cccc(N2C(=O)/C(=C/c3cccnc3)SC2=S)c1	?	-8%	?	16µM*	?
Cc1cc(C)n(CCC(=O)N2CCCC(Nc3ccc(F)cc3)C2)n1 (stereo not given)	.	20%	-8%	.	.
SMILES	L3MBTL1 block	HP1b binding inh	JMJD2A Tudor	G9a inh	BAZ2B inh
CCc1c(C)sc2c1CCN(Cc1ccccc1F)C2c1ccccc1 (stereo not given)	.	?	-34%	?	-27%
CC1C(=O)N2CCCc3cc(NC(=O)COc4ccc(Cl)cc4)cc1c32 (stereo not given)	4%	15%	-9%	50µM*	-3%
Cc1ccc(/C=N/N2CCN(Cc3ccc(Cl)cc3)CC2)o1	.	-22%	?	50µM*	?
CC(=O)c1ccc(N2CCN(C(=O)c3cc4c(s3)-c3ccccc3OC4)CC2)cc1	.	36%	-3%	2%[59 µM]	10%
Cn1c(=O)c2sccc2n2c(CCCC(=O)Nc3ccc(Oc4ccc(Cl)cc4)cc3)nnc12	.	44%	-3%	-2%[59 µM]	-22%
COc1cccc(NCc2cccn2-c2nnc(N3CCC(C)CC3)s2)c1	.	16%	-28%	?	-2%[57.1 µM]
N#Cc1cc2c(=O)n3ccccc3nc2n(-c2nnc(SCc3ccccc3Cl)s2)c1=O	.	53%	12%	0%[59 µM]	7%
CN(C)c1ccc(CNC(=O)C2CCCN(S(=O)(=O)c3ccc4c(c3)CCCC(=O)N4)C2)cc1 (stereo not given)	.	-3%	?	?	-12%[57.1 µM]
CN(C)c1ccc(N/C(=N\S(=O)(=O)c2cccs2)c2ccccc2)cc1	?	?	45µM*	4.5µM*	45µM*
CC(C)C[C@@H](/C=C/S(C)(=O)=O)NC(=O)[C@H](CC(C)C)NC(=O)[C@H](CC(C)C)NC(=O)OCc1ccccc1	.	.	.	36%[59 µM]	.
O=[N+]([O-])c1cc(S(=O)(=O)C(F)(F)F)ccc1Sc1nc2ccccc2s1	-4%	?	35µM*	-6%[0.501 µM]	7.9µM*
Cn1c(=O)[nH]c(=O)c2[nH]c(CN3CCN(C(=O)c4ccco4)CC3)nc21	11%	12%	3.2µM*	?	-22%
COc1ccc(C(=O)Nc2ccc(NC(=O)c3cccc(OC)c3)cn2)cc1	.	50%	-5%	-2%	-4%
COc1ccc(Cl)cc1NC(=O)c1ncn(-c2ccccc2)n1	.	29%	-20%	1%[59 µM]	4%
COc1ccccc1N1CCN(c2ccc(NC(=O)c3ccc(C)cc3)cc2C(=O)O)CC1	.	18%	-19%	-5%[59 µM]	-15%
NC(=O)C[n+]1cccc(C(=O)Nc2ccccc2)c1	-5%	-5%	-8%	50µM*	-30%
Cc1c(Cl)c(C(=O)Nc2nc3ccccc3n2CCN2CCCCC2)nn1C	.	.	.	10%	?
CC12CCC=CC1C(c1ccoc1)N(Cc1ccccc1)C2=O (stereo not given)	.	-7%	-33%	.	.
CCN(CC)c1ccc(/C=N/NC(=O)c2cccc(S(=O)(=O)N3CCOCC3)c2)c(O)c1	-2%	-1%	-34%	29%	1%
COc1ccc(OC)c(C(c2nnnn2C2CCCC2)N2CCN(c3ccccc3)CC2)c1 (stereo not given)	-20%	-24%	56µM*	32µM*	50µM*
CCOC(=O)c1cc2c(=O)n3cccc(C)c3nc2n(Cc2ccco2)c1=NC(=O)c1cccnc1	-10%[11.4 µM]	15%	?	8%[12.7 µM]	79µM*
COc1cc2c(cc1OC)C1(Nc3c-2c(-c2ccccc2)nn3-c2ccccc2)C(=O)Nc2ccccc21 (stereo not given)	.	-33%	?	79µM*	?
O=C1/C(=C/c2ccccn2)SC(=S)N1c1ccc(O)cc1	-17%	6%	-30%	?	-28%
CCOC(=O)c1cccc(-c2ccc(C=O)o2)c1	-14%	18%	-14%	-29%[59 µM]	7%
COc1ccc2c(c1)c(N1CCCC1=O)c(C(=O)Nc1cc(C)c(Cl)cc1OC)n2C	.	-1%	-16%	-37%[59 µM]	?
O=S(=O)(c1ccc2c(c1)OCCO2)C1CCN(S(=O)(=O)c2c(F)cccc2F)CC1	.	.	-14%	.	.
CCc1ccc(NC(=O)c2ccc3c(c2)C(=O)N(Cc2ccco2)C3=O)cc1	?	20%	?	50µM*	?
